# Measured values published in the supplement of paper PMC10037445.
# Whole data set: some 2,900 compounds, median “NF-kB SEAP reporter activity, fold change vs agonist alone” near 0.99, cut for the highest 2% near 2.6. This excerpt belongs to a sample that is enriched for the highest values.
# How the values were obtained:
# RAW-Dual [1] = assay: NF-kB SEAP reporter activity, fold change vs agonist alone; higher = enhanced NF-kB activity
# How it was run: (§1)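 Library stock was pin-tooled at 50 nL into 384-well plates of RAW-Dual macrophages (50,000 cells/well, DMEM), followed 1 h later by a PRR agonist, and the cells were kept at 37 °C, 5% CO2. Supernatant collected after 20 hours was read for IRF by QuantiLuc luminescence and for NF-κB by QuantiBlue absorbance at 620 nm. Reporter activity is fold change over agonist-alone wells, and a well counted as cytotoxic when its IncuCyte confluency was below 70% of agonist controls in both mask sets.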
# RAW-Dual [2] = assay: NF-kB SEAP reporter activity, fold change vs agonist alone; cytotoxicity flag (confluency mask): not cytotoxic; higher = enhanced NF-kB activity
# How it was run: as §1
# RAW-Dual [3] = assay: NF-kB SEAP reporter activity, fold change vs agonist alone; cytotoxicity flag (confluency mask): cytotoxic (confluency <70% of control); higher = enhanced NF-kB activity
# How it was run: as §1
# [4] = library stock concentration (final ~1000-fold dilution): 10 mM, cytotoxicity flag (confluency mask): not cytotoxic, agonist: Imiquimod (TLR7) […]
# [5] = library stock concentration (final ~1000-fold dilution): 10 mM, cytotoxicity flag (confluency mask): not cytotoxic, agonist: MPLA (TLR4) […]
# [6] = library stock concentration (final ~1000-fold dilution): 2 mM, cytotoxicity flag (confluency mask): not cytotoxic, agonist: MPLA (TLR4) […]
# [7] = agonist: ODN 1826 (TLR9) 0.5 ug/mL
# [8] = agonist: Pam2CSK4 (TLR2/6) 0.1 ug/mL
# [9] = agonist: Pam3CSK4 (TLR2/1) 0.1 ug/mL
# [10] = library stock concentration (final ~1000-fold dilution): 10 mM, cytotoxicity flag (confluency mask): cytotoxic (confluency <70% of control), agonist: Imiquimod (TLR7) […]
# [11] = library stock concentration (final ~1000-fold dilution): 10 mM, cytotoxicity flag (confluency mask): cytotoxic (confluency <70% of control), agonist: MPLA (TLR4) […]
structure (smiles),measurement,setting,value
C=CC(=O)N1CCN(CCCn2c(=O)c(-c3c(Cl)c(OC)cc(OC)c3Cl)cc3cnc(NC)nc32)CC1,NF-kB SEAP reporter activity,RAW-Dual [1]; [4],0.952
same,NF-kB SEAP reporter activity,RAW-Dual [1]; [5],1.23
C=CC(=O)NC1CCOCC1Nc1ncc2cc(-c3c(Cl)c(OC)cc(OC)c3Cl)ccc2n1 (stereo unspecified),NF-kB SEAP reporter activity,RAW-Dual [1]; [4],0.68
same,NF-kB SEAP reporter activity,RAW-Dual [1]; [5],0.869
C=CC(=O)Nc1cccc(C)c1Nc1ncc2cc(-c3c(Cl)c(OC)cc(OC)c3Cl)ccc2n1,NF-kB SEAP reporter activity,"RAW-Dual [1]; library stock concentration (final ~1000-fold dilution): 2 mM, cytotoxicity flag (confluency mask): not cytotoxic, agonist: Imiquimod (TLR7) […]",1.08
same,NF-kB SEAP reporter activity,RAW-Dual [1]; [6],1.2
C=CC(=O)N1CCN(CCCn2c(=O)c(-c3c(Cl)c(OC)cc(OC)c3Cl)cc3cnc(NC)nc32)CC1 (library stock concentration (final ~1000-fold dilution): 10 mM),NF-kB SEAP reporter activity,RAW-Dual [2]; agonist: LPS (TLR4) 0.1 ug/mL,3.2
same,NF-kB SEAP reporter activity,RAW-Dual [2]; [7],1.05
same,NF-kB SEAP reporter activity,RAW-Dual [2]; [8],0.933
same,NF-kB SEAP reporter activity,RAW-Dual [2]; [9],1.15
C=CC(=O)Nc1cccc(C)c1Nc1ncc2cc(-c3c(Cl)c(OC)cc(OC)c3Cl)ccc2n1 (library stock concentration (final ~1000-fold dilution): 2 mM),NF-kB SEAP reporter activity,RAW-Dual [2]; agonist: LPS (TLR4) 0.1 ug/mL,1.04
same,NF-kB SEAP reporter activity,RAW-Dual [2]; [7],1.08
same,NF-kB SEAP reporter activity,RAW-Dual [2]; [8],0.531
same,NF-kB SEAP reporter activity,RAW-Dual [2]; [9],0.89
CC(C)(C)NC(=O)C1CCC2C3CCC4NC(=O)C=CC4(C)C3CCC12C (stereo unspecified) (library stock concentration (final ~1000-fold dilution): 10 mM),NF-kB SEAP reporter activity,RAW-Dual [2]; agonist: LPS (TLR4) 0.1 ug/mL,0.988
same,NF-kB SEAP reporter activity,RAW-Dual [2]; [7],0.946
same,NF-kB SEAP reporter activity,RAW-Dual [2]; [8],0.943
same,NF-kB SEAP reporter activity,RAW-Dual [2]; [9],0.998
CC(C)(C)NC(=O)C1CCC2C3CCC4NC(=O)C=CC4(C)C3CCC12C (stereo unspecified),NF-kB SEAP reporter activity,RAW-Dual [1]; [4],0.218
same,NF-kB SEAP reporter activity,RAW-Dual [1]; [5],1.07
COc1ccc(-c2oc3c(CC=C(C)C)c(O)cc(O)c3c(=O)c2OC2OC(C)C(O)C(O)C2O)cc1 (stereo unspecified),NF-kB SEAP reporter activity,RAW-Dual [1]; [10],1.82
same,NF-kB SEAP reporter activity,RAW-Dual [1]; [11],1.45
COc1ccc(-c2oc3c(CC=C(C)C)c(O)cc(O)c3c(=O)c2OC2OC(C)C(O)C(O)C2O)cc1 (stereo unspecified) (library stock concentration (final ~1000-fold dilution): 10 mM),NF-kB SEAP reporter activity,RAW-Dual [3]; agonist: LPS (TLR4) 0.1 ug/mL,2.22
same,NF-kB SEAP reporter activity,RAW-Dual [3]; [7],0.553
same,NF-kB SEAP reporter activity,RAW-Dual [3]; [8],0.251
same,NF-kB SEAP reporter activity,RAW-Dual [3]; [9],0.457
CSC1(C(=O)Nc2ccc3[nH]nc(-c4ccc(OC(C)C)nc4)c3c2)CCN(CC(=O)N2CC=C(c3ccc(-c4ncn(C)n4)cc3)CC2)C1 (stereo unspecified),NF-kB SEAP reporter activity,RAW-Dual [1]; [4],0.202
same,NF-kB SEAP reporter activity,RAW-Dual [1]; [5],0.321
CSC1(C(=O)Nc2ccc3[nH]nc(-c4ccc(OC(C)C)nc4)c3c2)CCN(CC(=O)N2CC=C(c3ccc(-c4ncn(C)n4)cc3)CC2)C1 (stereo unspecified) (library stock concentration (final ~1000-fold dilution): 10 mM),NF-kB SEAP reporter activity,RAW-Dual [2]; agonist: LPS (TLR4) 0.1 ug/mL,0.407
same,NF-kB SEAP reporter activity,RAW-Dual [2]; [7],0.343
same,NF-kB SEAP reporter activity,RAW-Dual [2]; [8],0.0837
same,NF-kB SEAP reporter activity,RAW-Dual [2]; [9],0.136
CC(C)(C)c1nc(-c2ccc(NC(=O)Nc3cccc(C(F)(F)F)c3)c3ccccc23)c2c(N)nccn12,NF-kB SEAP reporter activity,RAW-Dual [1]; [10],0.139
same,NF-kB SEAP reporter activity,RAW-Dual [1]; [11],0.252
CC(C)(C)c1nc(-c2ccc(NC(=O)Nc3cccc(C(F)(F)F)c3)c3ccccc23)c2c(N)nccn12 (library stock concentration (final ~1000-fold dilution): 10 mM),NF-kB SEAP reporter activity,RAW-Dual [3]; agonist: LPS (TLR4) 0.1 ug/mL,0.488
same,NF-kB SEAP reporter activity,RAW-Dual [3]; [7],0.163
same,NF-kB SEAP reporter activity,RAW-Dual [3]; [8],0.0888
same,NF-kB SEAP reporter activity,RAW-Dual [3]; [9],0.136
CNC(=O)c1cc(Oc2ccc(NC(=O)Nc3ccc(Cl)c(C(F)(F)F)c3)c(F)c2)ccn1.O,NF-kB SEAP reporter activity,RAW-Dual [1]; [5],1.58
CNC(=O)c1cc(Oc2ccc(NC(=O)Nc3ccc(Cl)c(C(F)(F)F)c3)c(F)c2)ccn1.O (library stock concentration (final ~1000-fold dilution): 10 mM),NF-kB SEAP reporter activity,RAW-Dual [2]; agonist: LPS (TLR4) 0.1 ug/mL,0.727
same,NF-kB SEAP reporter activity,RAW-Dual [2]; [7],0.502
same,NF-kB SEAP reporter activity,RAW-Dual [2]; [8],0.166
same,NF-kB SEAP reporter activity,RAW-Dual [2]; [9],0.205
Cc1[nH]c(C=C2C(=O)Nc3ccc(F)cc32)c(C)c1C(=O)NCCN1CCCC1,NF-kB SEAP reporter activity,RAW-Dual [1]; [6],0.63
COc1ccc2[nH]cc(C=C3C(=O)Nc4ccc(NC(=O)CCN5CCCCC5)cc43)c2c1 (library stock concentration (final ~1000-fold dilution): 10 mM),NF-kB SEAP reporter activity,RAW-Dual [3]; agonist: LPS (TLR4) 0.1 ug/mL,4.16
same,NF-kB SEAP reporter activity,RAW-Dual [3]; [7],0.42
same,NF-kB SEAP reporter activity,RAW-Dual [3]; [8],1.36
same,NF-kB SEAP reporter activity,RAW-Dual [3]; [9],2.01
COc1ccc2[nH]cc(C=C3C(=O)Nc4ccc(NC(=O)CCN5CCCCC5)cc43)c2c1,NF-kB SEAP reporter activity,RAW-Dual [1]; [10],1.4
same,NF-kB SEAP reporter activity,RAW-Dual [1]; [11],2
Cc1[nH]c(C=C2C(=O)Nc3ccc(F)cc32)c(C)c1C(=O)NCCN1CCCC1 (library stock concentration (final ~1000-fold dilution): 2 mM),NF-kB SEAP reporter activity,RAW-Dual [2]; agonist: LPS (TLR4) 0.1 ug/mL,1.04
same,NF-kB SEAP reporter activity,RAW-Dual [2]; [7],0.183
same,NF-kB SEAP reporter activity,RAW-Dual [2]; [8],0.266
same,NF-kB SEAP reporter activity,RAW-Dual [2]; [9],0.414
CCS(=O)(=O)Nc1ccc2c(c1)/C(=C(/Nc1ccc(CN3CCCCC3)cc1)c1ccccc1)C(=O)N2 (library stock concentration (final ~1000-fold dilution): 10 mM),NF-kB SEAP reporter activity,RAW-Dual [3]; agonist: LPS (TLR4) 0.1 ug/mL,0.196
same,NF-kB SEAP reporter activity,RAW-Dual [3]; [7],0.197
same,NF-kB SEAP reporter activity,RAW-Dual [3]; [8],0.0873
same,NF-kB SEAP reporter activity,RAW-Dual [3]; [9],0.163
CCS(=O)(=O)Nc1ccc2c(c1)/C(=C(/Nc1ccc(CN3CCCCC3)cc1)c1ccccc1)C(=O)N2,NF-kB SEAP reporter activity,RAW-Dual [1]; [10],0.214
same,NF-kB SEAP reporter activity,RAW-Dual [1]; [11],0.227
CO[C@H](c1c(NC(=O)Nc2cnc(-n3nccn3)c(Cl)c2)cnc2cc(Cl)nn12)[C@@H](C)OC (library stock concentration (final ~1000-fold dilution): 10 mM),NF-kB SEAP reporter activity,RAW-Dual [2]; agonist: LPS (TLR4) 0.1 ug/mL,1.37
same,NF-kB SEAP reporter activity,RAW-Dual [2]; [7],0.862
same,NF-kB SEAP reporter activity,RAW-Dual [2]; [8],0.76
same,NF-kB SEAP reporter activity,RAW-Dual [2]; [9],0.777
CO[C@H](c1c(NC(=O)Nc2cnc(-n3nccn3)c(Cl)c2)cnc2cc(Cl)nn12)[C@@H](C)OC,NF-kB SEAP reporter activity,RAW-Dual [1]; [4],0.986
same,NF-kB SEAP reporter activity,RAW-Dual [1]; [5],0.994
